Inconclusive results are not listed. Calls of active or inactive are those of the source. The calls were made as follows: active = hit-call score of the fitted dose curve at least 0.9, where 1 is the maximum; inconclusive = response in the unintended direction; inactive = score below 0.9.
Experiments:
[1] = biological target: bovine Estrogen Receptor (ER), ESR1 (gene 407238) (UniProt P49884); experiment: NVS_NR_bER: NovaScreen (NVS) Nuclear Receptor Binding Assay for bovine Estrogen Receptor (ER) (AID 2283345);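 also: actives lower the bound radioligand count which means they displace the ER ligand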
Method in brief: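 Displacement of a radioligand from estrogen receptor in bovine uterine membrane preparations; scintillation signal taken at 18 hours, DMSO as baseline. Single-concentration duplicates (25 uM) preceded concentration-response follow-up of actives.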

[2] = biological target: Estrogen receptor (Homo sapiens) (UniProt P03372); experiment: NVS_NR_hER: NovaScreen (NVS) Nuclear Receptor Binding Assay for human Estrogen Receptor (ER) (AID 2283348)
Method in brief: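 Radioligand competitive displacement binding to estrogen receptor from MCF7 extract, cell-free; 18 h after dosing, scintillation read-out. Primary screen in duplicate at 25 uM; actives followed up in concentration series; loss of signal vs DMSO.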

[3] = biological target: Estrogen receptor (Homo sapiens) (UniProt P03372); experiment: OT_ER_ERaERa_1440: Odyssey Thera (OT) 24-hour HEK293T Protein-Complementation Assay for Estrogen Receptor-alpha/-alpha Homodimer (AID 2283349);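 also: hits raise fluorescence above DMSO for agonists and antagonists alike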
Method in brief: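 HEK293T cells stably expressing the human ER alpha ligand-binding domain (aa 310-547) as a homodimer PCA were dosed for 24 hours. Fluorescence intensity was read by laser scanning cytometry, and gain of signal was fitted relative to DMSO vehicle.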

[4] = biological target: Estrogen receptor (Homo sapiens) (UniProt P03372); experiment: OT_ER_ERaERa_0480: Odyssey Thera (OT) 8-hour HEK293T Protein-Complementation Assay for Estrogen Receptor-alpha/-alpha Homodimer (AID 2283351);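 also: rise in fluorescence from reassembled reporter fragments on ERα LBD homodimer in nucleus or whole cell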
Method in brief: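 Binding reporter in which dimerisation of ERα LBD (aa 310-547) fusions reconstitutes a fluorescent reporter in HEK293T cells. Compounds incubated 8 h; mean fluorescence intensity increase versus DMSO scored.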

[5] = biological target: Estrogen receptor (Homo sapiens) + Estrogen receptor beta (Homo sapiens) (UniProt P03372+Q92731); experiment: OT_ER_ERaERb_0480: Odyssey Thera (OT) 8-hour HEK293T Protein-Complementation Assay for Estrogen Receptor-alpha/-beta Heterodimer (AID 2283352)
Method in brief: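 HEK293T cells expressing ER-alpha/ER-beta LBD fusions to complementary reporter fragments were dosed with compound for 8 hours. Heterodimer formation was read as increased nuclear (agonist) or nuclear plus cytoplasmic (antagonist) mean fluorescence intensity versus DMSO vehicle.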

NCBI gene 100848466 = experiment: NVS_NR_bPR: NovaScreen (NVS) Nuclear Receptor Binding Assay for bovine Progextron Receptor (PR) (AID 2283343);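 also: actives lower bound radioligand signal below DMSO meaning displacement of the label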
Method in brief: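 Bovine uterine membrane preparation; radioligand displacement read by scintillation counting 18 h after dosing. Primary screen single concentration, 25 uM, in duplicate; actives followed up in concentration series. Signal loss versus DMSO baseline.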

[6] = biological target: human Constitutive Androstane Receptor (CAR), NR1I3 (gene 9970) (UniProt Q14994); experiment: NVS_NR_hCAR_Antagonist: NovaScreen (NVS) Nuclear Receptor Binding Assay for human Constitutive Androstane Receptor Antagonism (CAR) (AID 2283344)
Method in brief: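 Cell-free TR-FRET binding read 1 h after dosing, antagonist mode; loss of signal versus DMSO baseline. Primary screen in duplicate at a single 25 uM; actives retested in concentration series.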

[7] = biological target: Androgen Receptor/SRC-1 Co-activator, AR (gene 367) (UniProt P10275); experiment: OT_AR_ARSRC1_0960: Odyssey Thera (OT) 16-hour HEK293T Protein-Complementation Assay for Androgen Receptor/SRC-1 Co-activator (AID 2283353);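 also: actives raise the signal above DMSO so potency reflects increased AR and SRC-1 complex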
Method in brief: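 Interaction of AR with SRC-1 was followed by YFP fragment complementation in HEK293T cells after 16 h of dosing. Gain of nuclear-over-cytoplasmic 488 nm fluorescence against DMSO controls defined activity.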

[8] = biological target: Androgen Receptor/SRC-1 Co-activator, AR (gene 367) (UniProt P10275); experiment: OT_AR_ARSRC1_0480: Odyssey Thera (OT) 8-hour HEK293T Protein-Complementation Assay for Androgen Receptor/SRC-1 Co-activator (AID 2283354);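 also: hits raise the complementation signal above DMSO so AC50 marks enhancers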
Method in brief: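 HEK293T cells stably expressing AR and SRC-1 fused to Venus YFP fragments, imaged 8 h after dosing. Complementation fluorescence scored as nuclear/cytoplasmic ratio at 488 nm in at least 400 cells per image; gain fitted versus DMSO.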

Chain of Estrogen receptor (Homo sapiens) + Estrogen receptor beta (Homo sapiens) (P03372 whole entry, looked up, the tested form may be a part): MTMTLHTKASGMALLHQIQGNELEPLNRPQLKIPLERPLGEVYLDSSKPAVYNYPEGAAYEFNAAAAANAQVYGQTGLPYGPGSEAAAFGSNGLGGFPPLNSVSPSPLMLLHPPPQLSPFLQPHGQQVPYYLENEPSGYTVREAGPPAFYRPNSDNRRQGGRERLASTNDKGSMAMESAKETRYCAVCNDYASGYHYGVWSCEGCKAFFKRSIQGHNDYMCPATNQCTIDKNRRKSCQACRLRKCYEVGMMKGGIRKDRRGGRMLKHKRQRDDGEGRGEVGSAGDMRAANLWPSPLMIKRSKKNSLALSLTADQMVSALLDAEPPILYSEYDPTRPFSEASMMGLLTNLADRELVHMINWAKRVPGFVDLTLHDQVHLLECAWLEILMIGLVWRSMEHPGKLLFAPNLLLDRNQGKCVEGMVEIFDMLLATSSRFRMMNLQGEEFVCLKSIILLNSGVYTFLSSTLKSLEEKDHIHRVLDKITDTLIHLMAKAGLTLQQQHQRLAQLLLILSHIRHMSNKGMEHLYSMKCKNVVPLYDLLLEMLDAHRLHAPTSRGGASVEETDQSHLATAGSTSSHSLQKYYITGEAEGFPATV
Chain of Estrogen receptor (Homo sapiens) + Estrogen receptor beta (Homo sapiens) (Q92731 whole entry, looked up, the tested form may be a part): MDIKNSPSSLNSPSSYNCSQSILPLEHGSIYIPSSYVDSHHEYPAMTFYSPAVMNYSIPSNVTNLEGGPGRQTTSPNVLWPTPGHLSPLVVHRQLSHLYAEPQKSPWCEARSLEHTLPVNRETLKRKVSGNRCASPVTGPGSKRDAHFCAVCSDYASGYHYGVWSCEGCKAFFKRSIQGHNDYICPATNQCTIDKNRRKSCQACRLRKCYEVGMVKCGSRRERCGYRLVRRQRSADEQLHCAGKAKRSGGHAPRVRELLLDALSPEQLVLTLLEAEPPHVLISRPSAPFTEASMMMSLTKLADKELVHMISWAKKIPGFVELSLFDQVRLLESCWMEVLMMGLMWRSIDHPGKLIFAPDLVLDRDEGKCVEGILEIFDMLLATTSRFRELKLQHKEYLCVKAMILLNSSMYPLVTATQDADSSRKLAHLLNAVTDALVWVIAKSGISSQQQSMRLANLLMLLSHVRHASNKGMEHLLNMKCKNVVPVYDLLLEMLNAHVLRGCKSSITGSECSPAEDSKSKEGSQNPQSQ
Chain of Estrogen receptor (Homo sapiens) (P03372 whole entry, looked up, the tested form may be a part): as the sequence (P03372 whole entry, looked up, the tested form may be a part) above
Chain of Androgen Receptor/SRC-1 Co-activator, AR (gene 367) (P10275 whole entry, looked up, the tested form may be a part): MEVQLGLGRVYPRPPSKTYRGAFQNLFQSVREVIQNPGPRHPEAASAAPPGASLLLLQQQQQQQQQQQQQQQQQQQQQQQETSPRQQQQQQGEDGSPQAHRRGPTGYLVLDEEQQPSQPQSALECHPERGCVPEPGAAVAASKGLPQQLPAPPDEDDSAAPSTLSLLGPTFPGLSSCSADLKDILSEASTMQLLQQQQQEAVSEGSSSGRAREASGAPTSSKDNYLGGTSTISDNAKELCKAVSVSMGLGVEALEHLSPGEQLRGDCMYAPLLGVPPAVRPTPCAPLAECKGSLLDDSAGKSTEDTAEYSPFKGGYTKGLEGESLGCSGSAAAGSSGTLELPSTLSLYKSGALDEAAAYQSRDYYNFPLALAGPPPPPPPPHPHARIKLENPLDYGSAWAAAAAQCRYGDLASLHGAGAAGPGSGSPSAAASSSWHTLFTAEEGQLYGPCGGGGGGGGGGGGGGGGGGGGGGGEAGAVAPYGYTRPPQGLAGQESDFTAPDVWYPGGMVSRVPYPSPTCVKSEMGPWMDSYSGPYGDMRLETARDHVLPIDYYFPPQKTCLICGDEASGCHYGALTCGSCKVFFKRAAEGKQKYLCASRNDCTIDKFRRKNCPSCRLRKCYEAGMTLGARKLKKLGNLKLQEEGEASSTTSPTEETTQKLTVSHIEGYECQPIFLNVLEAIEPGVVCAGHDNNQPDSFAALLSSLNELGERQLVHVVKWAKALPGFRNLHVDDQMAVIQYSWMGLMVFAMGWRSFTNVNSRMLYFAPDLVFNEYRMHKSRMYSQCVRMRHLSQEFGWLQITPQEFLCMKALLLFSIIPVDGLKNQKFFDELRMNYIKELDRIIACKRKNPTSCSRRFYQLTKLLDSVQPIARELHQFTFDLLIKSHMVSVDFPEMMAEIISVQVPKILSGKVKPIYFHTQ
Chain of bovine Estrogen Receptor (ER), ESR1 (gene 407238) (P49884 whole entry, looked up): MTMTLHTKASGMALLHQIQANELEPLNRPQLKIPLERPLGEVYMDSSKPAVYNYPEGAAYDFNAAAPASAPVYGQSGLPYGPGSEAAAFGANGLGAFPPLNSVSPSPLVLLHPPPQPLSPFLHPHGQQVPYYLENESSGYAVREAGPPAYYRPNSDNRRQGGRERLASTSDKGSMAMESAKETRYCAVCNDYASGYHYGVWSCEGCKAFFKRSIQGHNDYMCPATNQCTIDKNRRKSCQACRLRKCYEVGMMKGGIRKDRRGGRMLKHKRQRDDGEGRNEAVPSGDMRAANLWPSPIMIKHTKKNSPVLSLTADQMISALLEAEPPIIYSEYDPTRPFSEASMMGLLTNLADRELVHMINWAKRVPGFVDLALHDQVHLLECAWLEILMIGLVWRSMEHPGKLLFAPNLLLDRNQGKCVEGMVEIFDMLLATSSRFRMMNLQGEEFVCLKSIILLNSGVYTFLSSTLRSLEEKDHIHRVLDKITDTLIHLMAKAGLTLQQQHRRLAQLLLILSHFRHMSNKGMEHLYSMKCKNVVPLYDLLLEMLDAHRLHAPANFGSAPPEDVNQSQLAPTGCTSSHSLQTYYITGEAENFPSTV
Chain of human Constitutive Androstane Receptor (CAR), NR1I3 (gene 9970) (Q14994 whole entry, looked up): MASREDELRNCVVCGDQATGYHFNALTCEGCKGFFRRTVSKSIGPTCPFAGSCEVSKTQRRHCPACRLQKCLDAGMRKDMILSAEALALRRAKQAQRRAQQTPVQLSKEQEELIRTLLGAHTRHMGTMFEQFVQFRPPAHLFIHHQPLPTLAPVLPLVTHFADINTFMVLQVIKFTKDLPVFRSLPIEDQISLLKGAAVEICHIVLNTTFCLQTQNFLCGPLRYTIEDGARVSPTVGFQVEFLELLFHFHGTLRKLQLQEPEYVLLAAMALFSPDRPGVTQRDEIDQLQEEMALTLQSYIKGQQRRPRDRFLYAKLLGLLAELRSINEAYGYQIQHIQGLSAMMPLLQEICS

CC(C)(c1ccccc1)c1ccc(O)c(C(C)(C)c2ccccc2)c1
outcome [1]: inactive
outcome [2]: inactive
outcome [3]: inactive
outcome [4]: inactive
outcome [5]: inactive

C=C(C)C(=O)[O][Sn]([CH2]CCC)([CH2]CCC)[CH2]CCC
AC50 (NCBI gene 100848466): 3.89 µM (active)
outcome [1]: inactive
outcome [2]: inactive
outcome [3]: inactive
outcome [4]: inactive
outcome [5]: inactive

Cc1ccccc1N
outcome [6]: inactive

O=C(OC1CCCCC1)c1ccccc1C(=O)OC1CCCCC1
outcome [1]: inactive
outcome [2]: inactive
AC50 [3]: 23.9 µM (active)
AC50 [4]: 35 µM (active)

Nc1ccc(-c2ccc(N)c(Cl)c2)cc1Cl
outcome [1]: inactive

CC(C)(c1ccc(OCC2CO2)cc1)c1ccc(OCC2CO2)cc1 (stereo unspecified)
outcome [1]: inactive
AC50 [2]: 14.2 µM (active)
outcome [3]: inactive
outcome [4]: inactive
outcome [5]: inactive
AC50 [7]: 79.1 µM (active)
outcome [8]: inactive

COP(=O)(OC)O/C(=C\Cl)c1cc(Cl)c(Cl)cc1Cl
outcome [1]: inactive
outcome [2]: inactive
outcome [3]: inactive
outcome [4]: inactive
AC50 [7]: 67.5 µM (active)
outcome [8]: inactive

CCC[CH2][Sn]([Cl])([Cl])[Cl]
outcome [3]: inactive
outcome [4]: inactive

O=C(NCO)NCO
outcome [3]: inactive
outcome [4]: inactive

O=C1C(Cl)=C(Cl)C(=O)c2ccccc21
AC50 [3]: 11.9 µM (active)
AC50 [4]: 11.9 µM (active)

Clc1nc(Cl)nc(Cl)n1
outcome [3]: inactive
outcome [4]: inactive

CCC1(c2ccc(N)cc2)CCC(=O)NC1=O (stereo unspecified)
outcome [2]: inactive
outcome [3]: inactive
outcome [4]: inactive
outcome [7]: inactive
outcome [8]: inactive

CC(C)(C)c1cc(O)ccc1O
outcome [2]: inactive
outcome [3]: inactive
outcome [4]: inactive

Fc1ccc(C2(Cn3cncn3)OC2c2ccccc2Cl)cc1 (stereo unspecified)
outcome [2]: inactive
AC50 [3]: 39.5 µM (active)
AC50 [4]: 23.7 µM (active)
AC50 [5]: 12.7 µM (active)

CC(C)c1ccc(CO)cc1
outcome [2]: inactive

C1CCC(NC2CCCCC2)CC1
outcome [3]: inactive
outcome [4]: inactive

COc1ccc(C=O)cc1OC
outcome [3]: inactive
outcome [4]: inactive

CCOC(=O)Nc1cccc(OC(=O)Nc2ccccc2)c1
outcome [3]: inactive
outcome [4]: inactive

OCC(O)CCl (stereo unspecified)
outcome [3]: inactive
outcome [4]: inactive

O=S(=O)(c1ccc(Cl)cc1)c1ccc(Cl)cc1
outcome [1]: inactive
outcome [3]: inactive
outcome [4]: inactive
outcome [5]: inactive

CC(C)OC(=O)Nc1ccccc1
outcome [1]: inactive
outcome [3]: inactive
outcome [4]: inactive

Reference: PubChem BioAssay (EPA / NIEHS)
